Measurements: PubChem BioAssay AID1345085 (National Center for Advancing Translational Sciences (NCATS), 2018)
Results filed as inconclusive are left out. Values without a mark were called inactive. Active and inactive are the calls of the source. Calls come from the whole dose curve; as a rule, active = well fitted cell-killing curve with a large enough effect; inconclusive = small, poorly fitted or top-dose-only effect, or effect the other way; inactive = no such curve, though single readings can be large or run the other way.

test system: Es-2; assay: Confirmatory qHTS for gynecologic anti-cancer compounds from libraries of approved drugs and bioactive compounds; conditions: gynecologic cancer cell panel viability, ATPlite luminescence, 48 h; series mostly up to 57.6 µM; activity change, negative = viability loss: at the top concentration; note: nearly all actives have a fitted effect of over 55% in size
Summary of the method: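 Viability is measured as ATP-dependent luciferase light using ATPlite, read 15 min after reagent addition at room temperature. Compounds, in DMSO, span 57.5 uM down to 0.977 nM over 11 threefold steps for 48 h.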
% is set by controls: 0 for no effect and ±100 for the full control effect; potency is the fitted concentration of half-maximal effect.

Row | SMILES | Potency | activity change, negative = viability loss
1 | CC[C@@]1(O)C(=O)OCc2c1cc1n(c2=O)Cc2cc3c(CN(C)C)c(O)ccc3nc2-1 | 0.193 µM (active) | –
2 | C[C@@H](Oc1cc(-c2cnn(C3CCNCC3)c2)cnc1N)c1c(Cl)ccc(F)c1Cl | 15.3 µM (active) | –
3 | COc1cccc2c1C(=O)c1c(O)c3c(c(O)c1C2=O)C[C@@](O)(C(=O)CO)C[C@@H]3O[C@H]1C[C@H](N)[C@H](O[C@@H]2CCCCO2)[C@H](C)O1 | 7.69 µM (active) | –
4 | COc1cc2c(c(OC)c1OC)-c1ccc(OC)c(=O)cc1[C@@H](NC(C)=O)CC2 | 0.0708 µM (active) | –
5 | CC1(C)[C@@H](O)CC[C@]2(C)[C@H]3C(=O)C=C4[C@@H]5C[C@@](C)(C(=O)O)CC[C@]5(C)CC[C@@]4(C)[C@]3(C)CC[C@@H]12 | – | 12.5%
6 | Nc1ncn([C@@H]2O[C@H](CO)[C@@H](O)[C@H]2O)c(=O)n1 | 12.2 µM (active) | –
7 | CN1CCN(Cc2ccc(NC(=O)Nc3ccc(Oc4cc(NC(=O)C5CC5)ncn4)cc3)cc2C(F)(F)F)CC1 | 0.544 µM (active) | –
8 | CN1C(=O)C(Cc2c[nH]c3ccccc23)NC1=S (stereo unspecified) | – | -13.7% [at 19.5 µM]
9 | Cc1cc(Nc2cc(N3CCN(C)CC3)nc(/C=C/c3ccccc3)n2)n[nH]1 | 24.3 µM (active) | –
10 | CO[C@@]12[C@H](COC(N)=O)C3=C(C(=O)C(C)=C(N)C3=O)N1C[C@@H]1N[C@@H]12 | – | 12.2%
11 | Cc1ccc(C(=O)N(CCCN)C(c2nc3cc(Cl)ccc3c(=O)n2Cc2ccccc2)C(C)C)cc1 (stereo unspecified) | 3.85 µM (active) | –
12 | NC1(c2ccc(-c3nc4ccn5c(=O)[nH]nc5c4cc3-c3ccccc3)cc2)CCC1 | – | -4.22%
13 | CNC(=O)c1ccccc1Sc1ccc2c(/C=C/c3ccccn3)n[nH]c2c1 | 19.3 µM (active) | –
14 | Cc1[nH]c2ccccc2c1CCNCc1ccc(/C=C/C(=O)NO)cc1 | 0.172 µM (active) | –
15 | CC1=C(/C=C/C(C)=C/C=C/C(C)=C/C(=O)Nc2ccc(O)cc2)C(C)(C)CCC1 | 27.3 µM (active) | –
16 | CCc1c2c(nc3ccc(O)cc13)-c1cc3c(c(=O)n1C2)COC(=O)[C@]3(O)CC | 0.0385 µM (active) | –
17 | Cc1cnc(Nc2cccc(CN3CCOCC3)c2)nc1Nc1cccc(S(=O)(=O)NC(C)(C)C)c1 | 6.11 µM (active) | –
18 | Cc1cnc(Nc2ccc(F)cc2Cl)nc1-c1c[nH]c(C(=O)NC(CO)c2cccc(Cl)c2)c1 (stereo unspecified) | – | -11.1%

Row | SMILES | Potency | activity change, negative = viability loss
19 | COC(C(=O)N1Cc2[nH]nc(NC(=O)c3ccc(N4CCN(C)CC4)cc3)c2C1)c1ccccc1 (stereo unspecified) | – | 30.1%
20 | CCC1C(=O)N(C)c2cnc(Nc3ccc(C(=O)NC4CCC(N5CCN(CC6CC6)CC5)CC4)cc3OC)nc2N1C(C)C (stereo unspecified) | 1.22 µM (active) | –
21 | Cc1nc(Nc2ncc(C(=O)Nc3c(C)cccc3Cl)s2)cc(N2CCN(CCO)CC2)n1 | 13.7 µM (active) | –
22 | O=c1c(-c2ccc(O)cc2)coc2cc(O)cc(O)c12 | 17.2 µM (active) | –
23 | CC[C@]1(O)C[C@H]2CN(CCc3c([nH]c4ccccc34)[C@@](C(=O)OC)(c3cc4c(cc3OC)N(C=O)[C@H]3[C@@](O)(C(=O)OC)[C@H](OC(C)=O)[C@]5(CC)C=CCN6CC[C@]43[C@@H]65)C2)C1 | 0.432 µM (active) | –
24 | CCC1=CC2CN(C1)Cc1c([nH]c3ccccc13)[C@@](C(=O)OC)(c1cc3c(cc1OC)N(C)[C@H]1[C@@](O)(C(=O)OC)[C@H](OC(C)=O)[C@]4(CC)C=CCN5CC[C@]31[C@@H]54)C2 (stereo partly specified) | 0.376 µM (active) | –
25 | Cn1cc(-c2[nH]c3cc(NC(=O)[C@H](N)C4CCCCC4)cc4c3c2C=NNC4=O)cn1 | 6.85 µM (active) | –
26 | CC(Oc1cc(-n2cnc3ccc(CN4CCN(C)CC4)cc32)sc1C(N)=O)c1ccccc1C(F)(F)F (stereo unspecified) | 3.43 µM (active) | –
27 | C[C@]12CCC(=O)C=C1CC[C@@H]1[C@@H]2[C@@H](O)C[C@@]2(C)[C@H]1CC[C@]2(O)C(=O)CO | – | -15.4%
28 | NC(=O)Nc1cc(-c2cccc(F)c2)sc1C(=O)NC1CCCNC1 (stereo unspecified) | 0.344 µM (active) | –
29 | C[C@]12CCC(=O)C=C1[C@@H]1C[C@@H]1[C@H]1[C@@H]3[C@@H]4C[C@@H]4[C@@]4(CCC(=O)O4)[C@@]3(C)CC[C@@H]12 | – | -1.03%
30 | CCCCN(CCCC)CC(O)c1cc(Cl)cc2c1-c1ccc(Cl)cc1/C2=C/c1ccc(Cl)cc1 (stereo unspecified) | – | -28.3%
31 | Cc1ccc(C(=O)Nc2ccc(CN3CCN(C)CC3)c(C(F)(F)F)c2)cc1C#Cc1cnc2cccnn12 | 6.11 µM (active) | –
32 | Cc1csc(NC(=O)c2sc3nc4c(c(C(F)(F)F)c3c2N)CCC4)n1 | 2.17 µM (active) | –
33 | CN(C)C(CCOc1cccc2ccccc12)c1ccccc1 (stereo unspecified) | – | -16.9%
34 | CCS(=O)(=O)c1cccc(-c2cc(C(=O)NC3CCN(C)CC3)c(C)c3[nH]c4ncc(C)cc4c23)c1 | 5.99 µM (active) | –
35 | COc1cc(F)c(F)c(Nc2ccc(I)cc2F)c1NS(=O)(=O)C1(CC(O)CO)CC1 (stereo unspecified) | 3.85 µM (active) | –
36 | COCCOc1ccc2c(c1)ncn2-c1ccc2cccc(N3CCC(N)CC3)c2n1 | 6.11 µM (active) | –
